Sampled rows, rich in hits. Any-hit rate of the full collection: about 5.4%.
Calb FLC: C. albicans growth inhibition with fluconazole, primary screen, CaCi-2 strain, Alamar Blue fluorescence; C. albicans CaCi-2 (fluconazole-resistant clinical isolate) + fluconazole, 48 h; growth inhibition, % (concentration not given with the values); hit rate 0.57% among 300,000; AID 1979, 2009;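 active means growth inhibition above about 58% in most replicates, limit read from the data, passing the limit was not always enough; inconclusive means exactly half the replicates above a set limit; inactive means most replicates below a set limit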;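 further: all wells also contain fluconazole at 8 µg/ml as a sub-toxic cotreatment; 0% = median of DMSO wells and 100% = median of geldanamycin control wells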
PP5 inh: PP5 phosphatase inhibitors, primary screen, biochemical, fluorescence. Serine/threonine-protein phosphatase 5 (Homo sapiens), P53041. purified PP5c, OMFP substrate fluorescence. inhibition, % at 6.7 µM. hit rate 0.18% among 320,000. AID 1987, 2009;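 active means inhibition above the campaign's mean inhibition across all tested compounds plus 3 SD, cut at about 9.5% in these data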;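 further: 0% = DMSO only and 100% = 100 µM cantharidin control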
PP1 counter: PP1-alpha phosphatase inhibitors, primary screen, counter-screen for PP5 inhibitor project, biochemical, fluorescence, OMFP substrate, single point; AID 2235, 2010; inhibition, % at 6.7 µM; purified PP1alpha; hit rate 0.9% among 320,000;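 active means inhibition above the mean inhibition of all tested compounds plus 3 SD, computed separately for each screening campaign, cut at about 15% in these data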
Target sequence (P62136 whole entry, looked up): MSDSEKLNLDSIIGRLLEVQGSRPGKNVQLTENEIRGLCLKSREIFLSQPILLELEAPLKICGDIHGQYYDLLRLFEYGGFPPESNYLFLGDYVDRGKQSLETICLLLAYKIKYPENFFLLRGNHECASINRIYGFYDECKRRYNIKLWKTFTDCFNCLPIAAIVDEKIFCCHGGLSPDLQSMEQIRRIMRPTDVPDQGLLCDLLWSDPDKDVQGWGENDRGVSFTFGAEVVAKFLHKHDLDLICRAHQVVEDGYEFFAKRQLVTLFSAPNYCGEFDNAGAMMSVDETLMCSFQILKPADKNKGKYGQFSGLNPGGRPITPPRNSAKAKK
CSC inhib: cancer stem cell viability inhibitors, primary screen, luminescence | cancer stem cell-like cells viability | inhibition, % at 7.5 µM | hit rate 1.1% among 300,000; in the data active means inhibition above about 75%; inconclusive means no clear call, values can overlap the other calls; tested in HMLE shEcad cells
ALR inh: inhibitors of human ALR sulfhydryl oxidase, primary screen, biochemical, H2O2 detection, HRP-luminol luminescence, single point; FAD-linked sulfhydryl oxidase ALR (Homo sapiens), P55789; purified ALR, DTT oxidation; inhibition, % (no concentration beside the values); hit rate 3.8% among 290,000; AID 485317, 2010;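 active means mean replicate inhibition above about 79%, with every replicate also reaching it, limit read from the data; inconclusive means only one of the two criteria met; inactive means mean below limit and not every replicate reaching it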
Target sequence (P55789 whole entry, looked up): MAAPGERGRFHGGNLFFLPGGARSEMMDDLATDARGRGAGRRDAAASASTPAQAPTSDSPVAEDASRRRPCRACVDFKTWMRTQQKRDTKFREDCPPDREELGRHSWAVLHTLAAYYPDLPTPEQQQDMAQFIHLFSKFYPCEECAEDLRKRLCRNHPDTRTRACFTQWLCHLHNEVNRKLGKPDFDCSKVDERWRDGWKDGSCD
* marks the source's active call; other numbers are inactive results; u = inconclusive; x = no result shown.

SMILES | Calb FLC | PP5 inh | PP1 counter | CSC inhib | ALR inh
Cc1cccc(NC(=S)NNC(=O)c2csc(C)c2)c1 | 0 | -3 | -1 | -10 | 85*
S=c1nc[nH]c2c1cnn2-c1ccccc1 | 5 | 5 | 0 | 41 | 25
O=C(NCc1ccccn1)c1cc(S(=O)(=O)N2CCCCCC2)ccc1Cl | x | 2 | -3 | -10 | 6
O=c1[nH]c2ccc(NC(=S)Nc3ccc(Cl)cc3)cc2[nH]1 | 2 | 0 | -1 | -6 | -4
CCCc1cc(=O)[nH]c(SCC(=O)NCC2COc3ccccc3O2)n1 (stereo not drawn) | x | 0 | -2 | x | x
S=C(c1cn(CCOc2cccc3ccccc23)c2ccccc12)N1CCCC1 | -3 | 2 | 24* | 4 | -4
COc1ccc(/C=N/NC(=O)c2ccc(-c3ccccc3)cc2)cc1O | 83* | -1 | 2 | -5 | 33
CC1CCN(C(=O)CSc2nnc(CNC(=O)c3c(F)cccc3F)o2)CC1 | 4 | 1 | -5 | -8 | -3
Cc1n[nH]c(=O)c2c(NC(=O)COC(=O)Cc3c(F)cccc3Cl)oc(C)c12 | x | -1 | -6 | 10 | -17
C=CCc1c(C)nc(-c2ccccc2)nc1N/N=C(\C)c1ccccc1 | 18 | 2 | 2 | 28 | x
O=CN1N=C(c2ccccc2)CC1c1ccccc1[N+](=O)[O-] (stereo not drawn) | -3 | 2 | 2 | 0 | x
CCC(=O)c1ccc(N2CCN(C(=O)c3ccccc3Br)CC2)c(F)c1 | -1 | 1 | -4 | -8 | x
CCCCn1c(/N=C/c2ccc3c(c2)OCO3)nc2ccccc21 | 0 | 1 | -4 | -1 | 3
CCOc1cccc(=O)c2c(C)n(-c3ccc(C(=O)O)cc3)c(C)c12 | 13 | -2 | 2 | 1 | 96*
O=C1C2C3C=CC(CC3)C2C(=O)N1/N=C/c1ccccc1O (stereo not drawn) | -4 | 5 | 0 | 19 | -2
CCn1cnc2cc(NCc3ccc(OC)cc3)ccc21 | -18 | 2 | -7 | -3 | 1
O=C(NC12CC3CC(CC(C3)C1)C2)c1ccc(-c2ccccc2Cl)o1 | 6 | 1 | 0 | 125* | x
Cn1c(CSc2ccccc2)c(C#N)c2ccccc21 | 17 | 0 | -1 | 6 | -2
O=C(c1ccccc1)c1coc2ccc(O)c(Cl)c12 | 30 | 1 | -1 | 4 | 99*
Cc1ccc(-c2nn(-c3ccccc3)cc2C2CC(c3ccccc3)=NN2C(=O)CCC(=O)O)cc1 (stereo not drawn) | 25 | 5 | 17* | -2 | 7
CN1CCN(/N=C/c2nc(-c3cccc([N+](=O)[O-])c3)n3ccccc23)CC1 | 6 | 1 | 0 | -12 | 99*
COc1ccc(/C=N/N=C2/NC(=O)C(CC(=O)O)S2)cc1OCc1ccccc1Cl (stereo not drawn) | 2 | 1 | 1 | 13 | 92*
Cc1sc(NC(=O)Cc2ccc3c(c2)OCO3)nc1-c1ccc2c(c1)CCN2C(=O)c1cccc(F)c1 | -4 | 1 | 9 | 24 | x
COc1ccccc1C(=O)NCCC(=O)NCC(c1ccccc1OC)N1CCCC1 (stereo not drawn) | -2 | -4 | -9 | -8 | -5
O=C(CSc1ccc(Br)cc1)NC1CCS(=O)(=O)C1 (stereo not drawn) | -1 | 2 | -1 | -2 | x
SMILES | Calb FLC | PP5 inh | PP1 counter | CSC inhib | ALR inh
N/C(=N\OC(=O)/C=C/c1ccccc1)c1ccccc1 | -2 | 4 | -4 | 2 | 1
Cc1ccc(-n2cc(-c3ccccc3)c3c(N4CCOCC4)ncnc32)cc1 | -25 | x | x | x | x
CCS(=O)(=O)c1ccc2oc(=O)c(/C=C(\O)c3ccc(Cl)cc3)nc2c1 | 6 | 3 | 1 | 6 | 28
O=c1c(Cl)c(O)c2cccc3c4ccccc4n1c23 | -2 | 1 | -3 | -1 | 99*
CC(C)c1ccc(NC2CCCN(C(=O)CCN3CCCCO3)C2)cc1 (stereo not drawn) | 0 | -2 | -1 | 5 | 79*
COc1cc(/C=C2\NC(=S)N(C)C2=O)ccc1O | 10 | 1 | 2 | -9 | 99*
Cn1cnc([N+](=O)[O-])c1SCC(=O)NN | 0 | 2 | -2 | -11 | 88*
O=C1/C(=C\c2ccccc2)SC(=S)N1CCC(=O)N1CCCCC1CCO (stereo not drawn) | 0 | 1 | 4 | -7 | -2
CCC(=O)Nc1ccc(NCc2cccs2)cc1 | 2 | -3 | -8 | 1 | 98*
NC(=O)c1ccsc1N | -14 | 0 | 4 | -15 | 98*
COc1ccc(C)cc1NC(=O)C(OC(=O)c1ccc([N+](=O)[O-])o1)c1ccccc1 (stereo not drawn) | u | 1 | -1 | 2 | -53
Nc1ccc(Oc2ccccc2-c2ccccc2)cc1 | -3 | 0 | 1 | 18 | 99*
COc1cccc(S(=O)(=O)NCc2ccc(C(=O)Nc3cccc(Cl)c3)cc2)c1 | 36 | 5 | -1 | 99* | -7
CN(C)c1ccc(/C=N/NC(=O)CNC(=O)/C=C/c2ccco2)cc1 | -2 | 2 | -4 | 5 | 91*
COc1ccc(C(=O)O)cc1S(=O)(=O)Nc1ccc(C)cc1 | 5 | -4 | -4 | -2 | x
CN1c2ccccc2C(C)(C)[C@]12C=Cc1cc(O)ccc1O2 | 5 | 4 | -1 | -11 | 88*
COc1cccc(NC(=O)CN(C2=NC3CS(=O)(=O)CC3S2)c2cccc(C)c2)c1 (stereo not drawn) | -2 | 1 | -2 | -3 | 98*
COc1cc(/C=N/NC(=O)c2cc(-c3c(C)nn(-c4ccccc4)c3C)n[nH]2)ccc1O | -10 | 3 | 0 | 9 | 84*
N#Cc1cc(C(=O)c2cc(F)ccc2O)cn(-c2nccs2)c1=O | -3 | -3 | -1 | 28 | 33
CNC(=S)NCCc1c[nH]c2ccc(OC)cc12 | -1 | 2 | 6 | 1 | 99*
CN(C)c1ccc(/C=N\NC(=O)CC#N)cc1 | 24 | 1 | -1 | x | 67
Cc1ccccc1OCC(=O)NCCCNC(=O)c1ccco1 | 0 | 0 | -4 | -1 | -19
OC1(c2ccc(F)cc2)CSC(=Nc2cccnc2)N1Cc1ccco1 (stereo not drawn) | 21 | 0 | -4 | 15 | -33
O=C(CSc1nc2ccccc2c(=O)[nH]1)N1CCN(c2ccccc2F)CC1 | -5 | 0 | 0 | x | 2
CC(=O)Oc1cc2cccc(OC(C)=O)c(=O)c2c(OC(C)=O)c1OC(C)=O | 48 | 3 | 3 | -4 | 99*
COc1ccc(C)cc1NC(=O)c1cccc(C(=O)Nc2cc(C)ccc2OC)c1 | -1 | 3 | -3 | 0 | -8
C#CCOCCOCCOCCNc1nc(N2CCN(C(=O)C([C@@H](C)CC)n3cc(C(N)CC(C)C)nn3)CC2)nc(N2CCN(C(=O)[C@H](CCC(=O)O)n3cc(C(N)Cc4ccc(O)cc4)nn3)CC2)n1 (stereo partly drawn) | -5 | 1 | 4 | -13 | -7

Screening results from PubChem.
